Experimental findings from PubChem BioAssay are described below.

Inconclusive results are not listed. The source made the active and inactive calls. Cut-off read from the data, not from the text of the source, unless noted: active = inhibition above about 30%; inactive = the rest.

Usually viability stands for a read-out of living cells in per cent, often relative to untreated cells. Usually inhibition stands for the drop in the measured response relative to a control, in per cent.

The nature of experiment [1]: reducers of endogenous Her2 protein level, primary screen, SKBR3 breast tumor cells, AlphaScreen, ATP viability (AID 461;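 active = Her2 level under about 52% in both replicate screens, with viability over 70% of control, limit read from the data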;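 for Her2 level: lower value means less Her2 protein in the cells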;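 for viability: percent of carrier control wells set as 100% viability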). The note with it: 18-24 h, measured here: SKBR3 viability, ATP luminescence, at 10 µM. (In general: Bead proximity is the source of the signal in Alpha formats.)
Experiment [2] has as its target Receptor tyrosine-protein kinase erbB-2 (Homo sapiens) (UniProt P04626). The description is as above. The note with it: 18-24 h, at 10 µM, stronger effect = lower value.
Experiment [3] in a line: SK-BR-3 cell growth inhibitors, pilot screen, 24 h, human (AID 572;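 active = viability at or below 10% of carrier control in both of two separate runs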;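 note: compound exposure lasted between 18 and 24 h rather than exactly 24 h; 100% = carrier-treated control wells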). The note with it: SK-BR-3 viability, CellTiter-Glo luminescence, at 10 µM, stronger effect = lower value.
Experiment [4] can be described thus: HUVEC growth inhibition – cell-based, human, primary screen (AID 575;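 active = viability at or below 30% in both replicate assays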;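 note: 100% = median of untreated cell wells with 0.1% DMSO on each plate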). The note with it: HUVEC proliferation, CellTiter-Glo luminescence, 72 h; at 10 µM; stronger effect = lower value. In general terms: Cellular ATP, detected with luciferase, serves as a proxy for viable cell number.
The nature of experiment [5]: growth inhibitors of H69AR lung tumor, primary screen, human, duplicate replicates (AID 580;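 active = viability at or under a set limit in both replicates, limit being median viability minus 3 SD, cut at about 48% in these data, passing the limit was not always enough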;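 note: 100% = mean luminescence of untreated wells and 0% = no signal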). The note with it: H69AR lung tumor cells viability, ATP luminescence, 72 h; at 10 µM; stronger effect = lower value.
Experiment [6] is described as follows: reversal of MRP1-mediated doxorubicin resistance, pilot screen, H69AR cells, doxorubicin co-treatment (AID 601;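 active = viability loss from added drug above about 55%, and viability with drug at most 40%, in both replicates, limit read from the data, passing the limit was not always enough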). The note with it: CellTiter-Glo, 72 h, at 10 µM; for differential viability (reversal): stronger effect = higher value.
Experiment [7] in a line: 384-well plate pilot, post-Golgi transport modulator project, inhibition of yeast transport mutant growth (AID 636; in the data active = inhibition above about 31%). The note with it: absorbance 615 nm, about 18 h, stronger effect = higher value.
The nature of experiment [8]: growth suppression of yeast trafficking mutant, preliminary HTS, modulators of trafficking downstream of Golgi apparatus project, 1536-format plate, OD 615 nm (AID 637). The note with it: yeast transport mutant growth, absorbance 615 nm, 18 h; stronger effect = higher value.
The nature of experiment [9]: OD615 S. cerevisiae growth inhibition, permissive medium, pilot counter-assay, permissive growth control for S. cerevisiae lifespan shortening project (AID 705;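 active = growth inhibition above 25% in both replicates, a cutoff set 3 SD above the mean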). The note with it: OD615, 24 h, at 10 µM, stronger effect = higher value.
Experiment [10] in a line: Restrictive medium S. cerevisiae growth inhibition, OD615, pilot screen of yeast lifespan reduction project, restrictive growth control (AID 706;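 active = growth inhibition above a set limit, 3 SD over mean compound inhibition, in both replicates, cut at about 43% in these data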;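 note: modified DeaD lifespan yeast strain shifted to restrictive glucose medium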). The note with it: OD615, 48 h, at 10 µM, stronger effect = higher value.
The nature of experiment [11]: viability gain of MRP-1-high H69AR cells under doxorubicin, pilot screen, MRP-1 activator project, CellTiter-Glo, duplicate (AID 807;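 active = viability increase at or above a cutoff of the median across tested compounds plus 3 SD, cut at about 8.5% in these data, passing the limit was not always enough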;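 note: compound pretreatment 18-22 h then 72 h combined with doxorubicin; 0% = doxorubicin alone and 100% = vehicle without doxorubicin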). The note with it: H69AR viability with doxorubicin, CellTiter-Glo luminescence; at 10 µM; stronger effect = higher value.
The nature of experiment [12]: growth suppression of beta-catenin knockout HCT116, pilot screen, human colon tumor cells (AID 823;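 active = cell viability at or below a set limit in both duplicate runs, the limit being the all-compound median minus 4 SD, cut at about 23% in these data, passing the limit was not always enough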;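 note: 0% = wells killed by 20 µM Hyamine and 100% = untreated DMSO cell wells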). The note with it: CellTiter-Glo, 60 h, at 10 µM, stronger effect = lower value.
Experiment [13] in a line: growth suppression of PTEN-deleted HCT116, pilot screen, cell-based, HCT116 clonal line, CellTiter-Glo (AID 824;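 active = viability at or below 27.92% in each of two runs, the all-compound median minus 4 SD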;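 note: 0% = 20 µM Hyamine control and 100% = vehicle cell control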). The note with it: 60 h, at 10 µM, stronger effect = lower value.
A short description of experiment [14]: inhibitors of the yeast RAM network, pilot screen, dse1pr::URA3 reporter, 5-FOA selection (AID 869;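 active = inhibition over a set limit, the all-compound mean plus 3 SD, in both replicate runs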;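 note: 0% = DMSO wells with no growth and 100% = 10 µM 1-NA-PP1 with full growth; RAM network block rescues cells from 5-FOA so hits raise OD615 growth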). The note with it: S. cerevisiae dse1pr::URA3 5-FOA growth, OD615, 2 d; at 10 µM; stronger effect = higher value; strain carries analog-sensitive mutant Cbk1 kinase.
The nature of experiment [15]: RAM signaling pathway blockade in yeast – S. cerevisiae, Pdr1DBD-CYC8 efflux-inhibited sensitized strain, primary screen (AID 1298;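 active = RAM network inhibition above 8.4% in each of two replicates, 3 SD over the compound average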;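 note: 0% = DMSO untreated cells without growth and 100% = 10 µM 1-NA-PP1 full growth; higher means more yeast growth rescued from 5-FOA killing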). The note with it: S. cerevisiae cbk1-as DSE1-URA3 strain, 5-FOA growth OD615, 2 d; at 50 µM; stronger effect = higher value.
[16] abbreviates: H69AR cells + 2 uM doxorubicin, measured here: viability with 2 uM doxorubicin, stronger effect = lower value.
[17] abbreviates: H69AR cells, compound alone cytotoxicity.

Receptor tyrosine-protein kinase erbB-2 (Homo sapiens), sequence (P04626 whole entry, looked up): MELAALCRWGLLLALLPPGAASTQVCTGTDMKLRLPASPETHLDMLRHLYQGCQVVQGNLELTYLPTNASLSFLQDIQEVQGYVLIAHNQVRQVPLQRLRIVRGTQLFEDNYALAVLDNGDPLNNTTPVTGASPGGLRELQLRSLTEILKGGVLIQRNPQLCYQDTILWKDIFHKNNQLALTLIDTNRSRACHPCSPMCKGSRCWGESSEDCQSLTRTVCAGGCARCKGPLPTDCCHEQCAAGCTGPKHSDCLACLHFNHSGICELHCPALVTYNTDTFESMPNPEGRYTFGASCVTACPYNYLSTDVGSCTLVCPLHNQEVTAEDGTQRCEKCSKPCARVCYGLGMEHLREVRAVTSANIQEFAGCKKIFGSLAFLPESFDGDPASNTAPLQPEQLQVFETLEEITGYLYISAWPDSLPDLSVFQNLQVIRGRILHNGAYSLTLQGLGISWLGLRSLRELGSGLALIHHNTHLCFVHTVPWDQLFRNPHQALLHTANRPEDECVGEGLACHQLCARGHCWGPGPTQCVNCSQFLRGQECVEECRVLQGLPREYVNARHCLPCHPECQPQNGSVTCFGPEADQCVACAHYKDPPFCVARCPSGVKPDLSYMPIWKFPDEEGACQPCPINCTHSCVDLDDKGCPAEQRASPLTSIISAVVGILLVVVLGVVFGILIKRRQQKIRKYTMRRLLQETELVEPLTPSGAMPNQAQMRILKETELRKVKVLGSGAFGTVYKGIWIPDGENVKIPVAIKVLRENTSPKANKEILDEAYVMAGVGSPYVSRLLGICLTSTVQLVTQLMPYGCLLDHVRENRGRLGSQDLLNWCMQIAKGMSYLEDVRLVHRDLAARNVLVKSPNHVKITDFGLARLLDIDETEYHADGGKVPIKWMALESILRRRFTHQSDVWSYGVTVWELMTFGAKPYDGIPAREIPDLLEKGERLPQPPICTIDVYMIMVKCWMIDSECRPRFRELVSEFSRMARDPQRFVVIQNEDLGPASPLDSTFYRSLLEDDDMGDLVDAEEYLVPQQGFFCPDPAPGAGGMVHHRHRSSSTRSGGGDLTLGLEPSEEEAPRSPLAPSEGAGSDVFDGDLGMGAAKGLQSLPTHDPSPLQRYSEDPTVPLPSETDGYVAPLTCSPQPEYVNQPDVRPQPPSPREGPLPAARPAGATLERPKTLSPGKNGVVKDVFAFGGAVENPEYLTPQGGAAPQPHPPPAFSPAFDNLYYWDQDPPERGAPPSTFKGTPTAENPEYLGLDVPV

On to `CNC(=O)c1ccsc1NC(=O)c1ccccc1`, for which the viability was 88.5% in [1]; 88.5% (inactive) in [3]; 83.8% (inactive) in [4]; 80.8% (inactive) in experiment [5]; 84.5% in experiment [6] (setting [16]); 80.8% in experiment [6] (setting [17]). Moreover, the values for the viability in [12] and in [13] were 102% (inactive) and 95.2% (inactive), respectively. In experiment [2], the Her2 level is 74% (inactive). The differential viability (reversal) in experiment [6] (H69AR cells + 2 uM doxorubicin) is -3.68% (inactive). Further, the values for the inhibition in experiment [7], in experiment [8] and in experiment [14] were -4.8% (inactive), -3.5% (inactive) and 1.97% (inactive), respectively. For the same compound, the figures for the growth inhibition in experiment [9] and in experiment [10] were 14.6% (inactive) and 14.5% (inactive), respectively. Besides, the viability increase in experiment [11] is -0.77% (inactive). Further, the RAM network inhibition in experiment [15] was -1.39% (inactive).

For `COc1cccc(-n2c(SCC(=O)Nc3cc(C)on3)nc3c([nH]c4ccccc43)c2=O)c1`, the viability was 76% in [1]; 76% (inactive) in experiment [3]; 61.5% (inactive) in experiment [4]; 66.4% (inactive) in [5]; 82.6% in experiment [6] (setting [16]); 66.4% in experiment [6] (setting [17]). Moreover, the viability in [12] was 82% (inactive); in experiment [13] it was 73.8% (inactive). Further, in [2], the Her2 level is 90.5% (inactive). Besides, in [6] (H69AR cells + 2 uM doxorubicin), the differential viability (reversal) is -16.2% (inactive). The inhibition in experiment [7] was -4.53% (inactive); in experiment [8], -0.67% (inactive); in experiment [14], 2.33% (inactive). In addition, the growth inhibition was -3.05% (inactive) in experiment [9] and -0.53% (inactive) in [10]. In addition, the viability increase in [11] was -4.78% (inactive). Moreover, the RAM network inhibition in experiment [15] is 1.62% (inactive).

Turning to `COC(=O)NCC(c1cccnc1)N1CCOCC1` (stereo not drawn), the viability is 97% in experiment [1]; 97% (inactive) in experiment [3]; 103% (inactive) in [4]; 95.7% (inactive) in experiment [5]; 93.3% in [6] (setting [16]); 95.7% in experiment [6] (setting [17]). In addition, the viability is 102% (inactive) in [12] and 99.6% (inactive) in [13]. For the same compound, in [2], the Her2 level was 95.5% (inactive). Also, in experiment [6] (H69AR cells + 2 uM doxorubicin), the differential viability (reversal) is 2.39% (inactive). Further, the inhibition in experiment [7] was -0.64% (inactive); in experiment [8] it was -4.83% (inactive); in [14], 0.015% (inactive). Moreover, the figures for the growth inhibition in experiment [9] and in experiment [10] were -1.88% (inactive) and -7.24% (inactive), respectively. Besides, in experiment [11], the viability increase was 0.99% (inactive). Moreover, in experiment [15], the RAM network inhibition was -0.26% (inactive).

On to `CCOC(=O)c1ccc(NC(=O)CC2SC(=NC)N(C)C2=O)cc1` (stereo not drawn), for which the viability in experiment [1] is 107%; in [3], 107% (inactive); in [4], 110% (inactive); in experiment [5], 105% (inactive); in experiment [6] (setting [16]) it was 88.7%; in experiment [6] (setting [17]) it was 105%. The viability is 101% (inactive) in experiment [12] and 97.8% (inactive) in [13]. Besides, the Her2 level in [2] is 88.5% (inactive). The differential viability (reversal) in [6] (H69AR cells + 2 uM doxorubicin) was 16.6% (inactive). The inhibition in [7] was -3.03% (inactive); in [8] it was -1.9% (inactive); in experiment [14] it was 2.03% (inactive). In addition, the growth inhibition in experiment [9] was 6.34% (inactive); in experiment [10], 11.4% (inactive). Besides, the viability increase in experiment [11] is -0.46% (inactive). In addition, in experiment [15], the RAM network inhibition is 2.16% (inactive).

For `CCOC(=O)c1oc2c(CN3CCN(C)CC3)c(O)ccc2c(=O)c1-c1ccccc1OC`, the viability in [1] is 94%; in experiment [3], 94% (inactive); in experiment [4], 99.5% (inactive); in experiment [5], 93.1% (inactive); in [6] (setting [16]), 93.3%; in [6] (setting [17]), 93.1%. For the same compound, the viability in experiment [12] was 103% (inactive); in experiment [13], 94% (inactive). In addition, the Her2 level in experiment [2] is 110% (inactive). Besides, the differential viability (reversal) in [6] (H69AR cells + 2 uM doxorubicin) is -0.225% (inactive). Further, the inhibition in experiment [7] is 0% (inactive); in experiment [8] it was 0.5% (inactive); in experiment [14] it was 3.98% (inactive). For the same compound, the values for the growth inhibition in experiment [9] and in [10] were -13% (inactive) and -15.5% (inactive), respectively. Moreover, the viability increase in [11] is -1.3% (inactive). In addition, in experiment [15], the RAM network inhibition was 1.2% (inactive).

Consider `CCOc1ccc(N(CC(=O)NCc2ccco2)S(=O)(=O)c2ccc(OC)c(OC)c2)cc1`, for which the viability in experiment [1] is 79%; in experiment [3], 79% (inactive); in experiment [4], 89.3% (inactive); in [5], 83.7% (inactive); in experiment [6] (setting [16]) it was 83.2%; in experiment [6] (setting [17]) it was 83.7%. Moreover, the viability in [12] was 94.7% (inactive); in experiment [13], 90.4% (inactive). Also, the Her2 level in experiment [2] was 85% (inactive). Further, in experiment [6] (H69AR cells + 2 uM doxorubicin), the differential viability (reversal) is 0.495% (inactive). Further, the figures for the inhibition in experiment [7], in [8] and in [14] were -3.51% (inactive), -6.5% (inactive) and 2.28% (inactive), respectively. The growth inhibition was -3.81% (inactive) in [9] and -16.6% (inactive) in experiment [10]. Besides, the viability increase in experiment [11] is -4.63% (inactive). Moreover, the RAM network inhibition in [15] was 2.74% (inactive).

Consider `Cc1nnc(SCC(=O)Nc2ccc3c4c(cccc24)CC3)n1C`, for which the viability in experiment [1] is 102%; in experiment [3] it was 102% (inactive); in experiment [4], 93.2% (inactive); in experiment [5], 86.9% (inactive); in experiment [6] (setting [16]) it was 86.8%; in experiment [6] (setting [17]), 86.9%. The viability in experiment [12] is 92.9% (inactive); in experiment [13], 89.8% (inactive). Besides, in [2], the Her2 level was 79% (inactive). Further, the differential viability (reversal) in experiment [6] (H69AR cells + 2 uM doxorubicin) was 0.115% (inactive). Further, the inhibition in experiment [7] is -6.08% (inactive); in experiment [8], -3.83% (inactive); in [14], 3.25% (inactive). The growth inhibition is -0.36% (inactive) in [9] and -5.08% (inactive) in [10]. The viability increase in [11] was -4.3% (inactive). Also, the RAM network inhibition in experiment [15] is 3.77% (inactive).

For `COc1cc(C(=O)Nc2cccc(-c3nncn3C)c2)cc(OC)c1OC`, the viability in experiment [1] is 102%; in experiment [3], 102% (inactive); in experiment [4] it was 101% (inactive); in [5], 89% (inactive); in [6] (setting [16]) it was 81.2%; in experiment [6] (setting [17]) it was 89%. The viability was 91.4% (inactive) in experiment [12] and 104% (inactive) in experiment [13]. The Her2 level in [2] is 110% (inactive). The differential viability (reversal) in [6] (H69AR cells + 2 uM doxorubicin) was 7.79% (inactive). Further, the inhibition was -2.31% (inactive) in [7], -5.5% (inactive) in [8] and 0.045% (inactive) in [14]. Also, the growth inhibition was 2.38% (inactive) in experiment [9] and 4.63% (inactive) in [10]. In addition, in [11], the viability increase was -1.76% (inactive). Further, the RAM network inhibition in experiment [15] is 1.54% (inactive).

Regarding `COc1ccccc1CNC(=O)CCn1c(=O)[nH]c2ccsc2c1=O`, the viability in [1] is 97.5%; in experiment [3], 97.5% (inactive); in experiment [4], 114% (inactive); in [5], 93.9% (inactive); in experiment [6] (setting [16]), 88.9%; in [6] (setting [17]) it was 93.9%. Moreover, the viability was 101% (inactive) in experiment [12] and 99.4% (inactive) in experiment [13]. For the same compound, the Her2 level in experiment [2] was 102% (inactive). In experiment [6] (H69AR cells + 2 uM doxorubicin), the differential viability (reversal) is 4.96% (inactive). The values for the inhibition in experiment [7], in experiment [8] and in [14] were -7.97% (inactive), 2.17% (inactive) and 1.01% (inactive), respectively. Also, the growth inhibition in experiment [9] is -21% (inactive); in experiment [10], -14.4% (inactive). The viability increase in experiment [11] was -0.23% (inactive). The RAM network inhibition in experiment [15] was 4.41% (inactive).
